About 330 (14%) of roughly 2,300 compounds showed activity. These entries were drawn from the full list. Unmarked numbers belong to inactive results.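 The calls were made as follows: active = median modified Z-score above 1.96; inactive = 1.96 or below.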

Results on 48 compounds are retold here after the supplement of paper PMC10498489.

In the experiment the test system is HepG2 Srxn1-GFP reporter cells (+30 nM CDDO-Me). The experiment in a line: Srxn1-GFP intensity median modified Z-score relative to plate median; higher = stronger NRF2 / oxidative stress reporter activation, active = hit call of the paper. The note with it: 10 µM; exposure time: 24h. The method in brief: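 Values give the median, over replicates, of the modified Z-score of GFP intensity on each plate. HepG2 Srxn1-GFP BAC reporter cells were co-treated for 24 h with an NRF2 activator at 30 nM and compound at 10 μM (≤0.1% DMSO) in three replicate plates, then analysed per cell for cytoplasmic GFP on confocal images with at least 100 cells. Scaling used 1.4826 × median absolute deviation.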
For the compound `CCCN(Cc1nnc(-c2cccs2)o1)C(=O)CSc1nnc(-c2cccs2)n1C1CC1`, the “Srxn1-GFP intensity median modified Z-score” value was 0.54. As for `CC[C@H](/C=C/C(C)C1CCC2C3CC=C4CC(=O)CC[C@]4(C)C3CC[C@]12C)C(C)C` (stereo partly drawn) [euspeclibcmpd1667], the figure is -0.11; as for `N#CCOC(=O)c1cc(-c2ccccc2)nc2ccccc12`, 1.25. Then `CCCCNc1ccc(C(=O)OCCOCCOCCOCCOCCOCCOCCOCCOCCOC)cc1` [euspeclibcmpd1214], with 5.26 (active); and `NCCCC(N)C(=O)O` (stereo not drawn) [euspeclibcmpd2233], with -0.13; and `O=[N+]([O-])c1ccc(O)c2ncccc12` [euspeclibcmpd1218], with -0.363. Regarding `CC(=O)c1ccc(O[C@@H]2O[C@H](CO)[C@H](O)[C@H](O)[C@H]2O)cc1`, the “Srxn1-GFP intensity median modified Z-score” value is 1.43. As for `NC(=O)CCC(NC(=O)C(N)CO)C(=O)O` (stereo not drawn) [euspeclibcmpd2427], the figure is -0.15.

Take `CC(=O)Oc1c(C)cccc1C(=O)O` [euspeclibcmpd1264]: the “Srxn1-GFP intensity median modified Z-score” value was -0.393. As for `CCC(=O)O[C@]1(C(=O)CCl)[C@@H](C)CC2C3CC=C4CC(=O)C=C[C@]4(C)[C@@]3(F)[C@@H](O)C[C@@]21C` (stereo partly drawn) [euspeclibcmpd633], the figure is 0.492. As for `O=C1OC2(c3ccc(O)cc3Oc3cc(O)ccc32)c2ccccc21` [euspeclibcmpd769], the “Srxn1-GFP intensity median modified Z-score” value is 2.16 (active). Then `CO[C@@]1(NC(O)=c2sc(=C(C(N)=O)C(=O)O)s2)C(=O)N2C(C(=O)O)=C(CSc3nnnn3C)CSC21` (stereo partly drawn) [euspeclibcmpd474], with -0.0789; and `O=C(NCCN1CCOCC1)NC(=O)c1ccc(Cl)cc1`, with 1.77; and `CCCC[C@@H](CC)COC(=O)/C=C/c1ccc(OC)cc1` [euspeclibcmpd2186], with 1.35. As for `COc1cc2c(cc1OC)-c1cc3ccc(OC)c(OC)c3c[n+]1CC2` [euspeclibcmpd2350], the figure is 0.574.

With `CCC(=O)O[C@H]1[C@H](O[C@@H]2[C@@H](C)[C@H](O[C@H]3C[C@@](C)(OC)[C@@H](O)[C@H](C)O3)C(C)C(=O)O[C@H](CC)[C@@](C)(O)[C@H](O)C(C)C(=O)C(C)C[C@@]2(C)O)O[C@H](C)C[C@@H]1N(C)C` (stereo partly drawn) [euspeclibcmpd411], the “Srxn1-GFP intensity median modified Z-score” value was 0.128. Then `CCn1c(O)c(-c2ccccc2)[nH]c1=O` [euspeclibcmpd780], with -0.504; and `CC(=O)OC=C1CSC2C(N)C(=O)N2C1C(=O)O` (stereo not drawn) [euspeclibcmpd1380], with -0.0231. As for `CCCCCCCCCCCCCCCC[N+](C)(C)C` [euspeclibcmpd1124], the figure is 7.69 (active); as for `COC(=O)C1=C(C)N=C(C)C(C(=O)OCCN(C)Cc2ccccc2)C1c1cccc([N+](=O)[O-])c1` (stereo not drawn) [euspeclibcmpd393], -0.375; as for `N=c1[nH]cnc2c1ncn2C1O[C@H](COP(=O)(O)O)[C@@H](O)[C@H]1O` (stereo partly drawn) [euspeclibcmpd330], -0.321.

In the case of `COc1ccc2cc1Oc1ccc(cc1)C[C@H]1c3cc(c(OC)cc3CCN1C)Oc1c(OC)c(OC)cc3c1[C@H](C2)N(C)CC3` [euspeclibcmpd1476], the “Srxn1-GFP intensity median modified Z-score” value was 21.7 (active).

Consider `CC(C)=c1nc(N(C)S(C)(=O)=O)nc(-c2ccc(F)cc2)c1=CC[C@@H](O)C[C@@H](O)CC(=O)O` [euspeclibcmpd2132], for which the “Srxn1-GFP intensity median modified Z-score” value is 0.158. Then `O=c1ccc2ccc(O)cc2o1` [euspeclibcmpd1541], with -0.459. As for `NC(=O)c1cc[n+](C=C2CSC3C(NC(=O)Cc4cccs4)C(=O)N3C2C(=O)O)cc1` (stereo not drawn) [euspeclibcmpd1236], the figure is -0.488. Take `O[C@@H]1[C@@H](O)[C@@H](O)OC[C@H]1O`: the “Srxn1-GFP intensity median modified Z-score” value is 0.871.

Turning to `CN(C)CCOC(=O)COc1ccc(Cl)cc1` [euspeclibcmpd1131], the “Srxn1-GFP intensity median modified Z-score” value is -0.393. Regarding `O=C(O)c1ccccc1` [euspeclibcmpd2047], the “Srxn1-GFP intensity median modified Z-score” value was 0.122. Take `COc1ccc2c(c1)CCC1C2CC[C@@]2(C)C1CC[C@@H]2O` (stereo partly drawn) [euspeclibcmpd2297]: the “Srxn1-GFP intensity median modified Z-score” value was 4.5 (active).

As for `COc1c(O)c(C)c(C=CC(C)=CCC=C(C)CCC=C(C)CCC=C(C)CCC=C(C)CCC=C(C)CCC=C(C)CCC=C(C)CCC=C(C)CCC=C(C)C)c(O)c1OC` [euspeclibcmpd1853], the “Srxn1-GFP intensity median modified Z-score” value was -0.0742. Then `NC(=O)C1CC2CCCCC2N1c1cc(Cl)c(C(F)(F)F)cc1[N+](=O)[O-]` (stereo not drawn), with 0.587; and `O=c1c(-c2ccc(O)cc2)coc2cc(O)cc(O)c12` [euspeclibcmpd1252], with 7.05 (active); and `O=C(N/N=C/c1ccc([N+](=O)[O-])o1)c1ccc(O)cc1` [euspeclibcmpd1226], with 0.949. As for `O=C(O)[C@]1(O)C[C@@H](O)[C@@H](O)[C@H](O)C1` [euspeclibcmpd1500], the figure is -0.119; as for `O=C1O[C@H](C(O)CO)C(O)=C1O` (stereo partly drawn) [euspeclibcmpd2046], -0.841. As for `C#CCCCCCCCCCCCC(O)CC(O)CO` (stereo not drawn) [euspeclibcmpd1458], the figure is 4.24 (active); as for `C[C@H]1c2cccc(O)c2C(=O)C2C(=O)[C@]3(O)C(=O)C(C(N)=O)C(=O)C(N(C)C)[C@@H]3[C@@H](O)[C@@H]21` (stereo partly drawn) [euspeclibcmpd105], -1.04. In the case of `CCc1c2c(nc3ccc(OC(=O)N4CCC(N5CCCCC5)CC4)cc13)-c1cc3c(c(=O)n1C2)COC(=O)C3(O)CC` (stereo not drawn) [euspeclibcmpd1960], the “Srxn1-GFP intensity median modified Z-score” value was -0.421.

`CN(Cc1cnc2[nH]c(=N)[nH]c(=N)c2n1)c1ccc(C(=O)NC(CCC(=O)O)C(=O)O)cc1` (stereo not drawn) [euspeclibcmpd190]: the “Srxn1-GFP intensity median modified Z-score” value is 8.95 (active). Consider `COC(=O)C1=C(C)N=C(C)C(C(=O)OC)C1c1ccccc1[N+](=O)[O-]` (stereo not drawn) [euspeclibcmpd208], for which the “Srxn1-GFP intensity median modified Z-score” value was -0.363. As for `S=c1[nH]cnc2[nH]cnc12` [euspeclibcmpd183], the figure is 59.5 (active); as for `O=C(COC(=O)C12CC3CC(C1)CC(c1ccccc1)(C3)C2)Nc1ncc(C(F)(F)F)cc1Cl`, 1.42; as for `C[N+]1(C)C2CC[C@H]1C[C@@H](OC(=O)C(O)c1ccccc1)C2` (stereo partly drawn) [euspeclibcmpd149], 0.332. Then `COc1ccc(-c2c(O)c3c(OC)c4c(cc3oc2=O)OC(C)(C)C=C4)cc1` [euspeclibcmpd1515], with 0.81; and `O=c1cc(-c2ccccc2)oc2cccc(O)c12` [euspeclibcmpd2071], with -0.0825; and `N=c1[nH]c(=O)c2ncn(COC(CO)CO)c2[nH]1` [euspeclibcmpd487], with 0.251. As for `COC(=O)C(C)=CCC12OC(C)(C)C3CC(=CC4C(=O)c5c(OC)c6c(c(CC=C(C)C)c5OC431)OC(C)(CCC=C(C)C)C=C6)C2=O` (stereo not drawn) [euspeclibcmpd2284], the figure is 55.9 (active); as for `O=C(O)c1ccccc1OP(=O)(O)O` [euspeclibcmpd1073], -0.579.
